Rows were chosen to be rich in hits. Some 9.9% of all compounds tested hit in one or more screens of this group.
KB-3-1 cytotox = qHTS assay for MDR1-selective chemotherapeutics: Primary screen using the parental adenocarcinoma cell KB-3-1 | KB-3-1 viability, CellTiter-Glo ATP luminescence, 72 h | Potency, µM (top dose mostly 46.1 µM), usual class: cytotoxic | actives 1.4% (n = 400,000) | AID 1347075, 2019; also: nearly all actives have a fitted effect of over 60% in size
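Cytotoxicity in the drug-sensitive parental line KB-3-1 was scored as loss of CellTiter-Glo luminescence following 72 h incubation with compound. Values come from curve fitting of normalized concentration-response data.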
IL1B secr inh = qHTS for Inhibitors of Inflammasome Signaling: IL-1-beta AlphaLISA Primary Screen; THP-1 LPS/ATP IL-1B secretion, AlphaLISA, 16 h; stronger effect = lower value; activity change, % at 57.5 µM; actives 4.7% (n = 360,000); in the data active = activity change below about -50%; inconclusive = mostly about -30% to -49%
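THP-1 cells pretreated 1 hr with compounds (up to 57.5 uM final), then stimulated with LPS (250 ng/mL final) plus ATP (1.25 mM final); secreted IL-1B measured by AlphaLISA after 16 hr, decreased signal indicating inhibition.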
SW480 rereplic = A quantitative high throughput screen for small molecules that induce DNA re-replication in SW480 colon adenocarcinoma cells | SW480 DNA re-replication, Hoechst DNA content imaging, 48 h | actives 1.8% (n = 340,000) | Potency, µM (highest dose often 46.1 µM), hits mostly activators; also: nearly all actives have a fitted effect of over 55% in size
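250 cells/well; 23 nL cpd via pin tool; 48 hr, 37 C, 5% CO2; Hoechst 40 min; imager read of total nuclear intensity, ex 405/em 500-530 nm.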
KB-V1 cytotox = qHTS assay for MDR1-selective chemotherapeutics: Primary screen using the drug-selected MDR subline cells KB-V1 | KB-V1 MDR cells viability, CellTiter-Glo, 72 h | actives 3.4% (n = 400,000) | Potency, µM (top dose mostly 46.1 µM), most hits filed as cytotoxic; also: nearly all actives have a fitted effect of over 60% in size
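Following 72 h at 37 degrees C with compound, KB-V1 cell viability was read by CellTiter-Glo luminescence, medium being phenol-red-free DMEM plus 10% FBS; concentration-response parameters came from normalized, curve-fitted qHTS data.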
MCF10A rerep = A quantitative high throughput screen for small molecules that induce DNA re-replication in MCF 10a normal breast cells; MCF 10A DNA re-replication, Hoechst nuclear intensity, 48 h; Potency, µM (titrated, usually from 46.1 µM), actives largely listed as activators; actives 2.9% (n = 350,000); also: nearly all actives have a fitted effect of over 50% in size
Of the large screens only hits and unclear results are named; the others gave an inactive call. Unless noted, calls follow the shape of the dose curve; as a rule, active = well fitted curve in the direction sought with a large enough effect; inconclusive = small, poorly fitted or top-dose-only effect, or another doubt; inactive = no such curve, though single readings can be large; an effect the other way counts as inactive or inconclusive.

COc1ccc(CCNc2ncnc3c2[nH]c2cc(OC)c(OC)cc23)cc1OC	SW480 rereplic 18µM, MCF10A rerep 18µM (no result: IL1B secr inh)
CC(=O)Nc1cccc(N)c1	MCF10A rerep inconclusive
COc1ccc(CC(=O)Nc2nn(C)c3nc4c(C)cccc4cc23)cc1	SW480 rereplic inconclusive, MCF10A rerep 3.3µM (no result: IL1B secr inh)
COc1ccc(N2CCN(Cc3nc(-c4ccccc4)no3)CC2)cc1	none
O=C(NCCCN1CCCC1=O)c1cn(-c2ccccc2)nc1-c1ccccc1	KB-V1 cytotox inconclusive
Cc1ccc2nc(/C(C#N)=C/c3ccc(O)c(O)c3)[nH]c2c1	KB-3-1 cytotox inconclusive, SW480 rereplic 23µM, MCF10A rerep inconclusive
O=C(CSc1nnc(-c2ccccc2)n1-c1ccc(Cl)cc1)NC1CCS(=O)(=O)C1 (stereo not drawn)	none
COc1ccc(C(=O)Nc2ccc(NC(=O)c3cccs3)cc2)cc1OC	none (no result: IL1B secr inh, SW480 rereplic, MCF10A rerep)
C=C(C)c1cccc(C(C)(C)NC(=O)Nc2ccc(C(C)=O)cc2)c1	SW480 rereplic inconclusive, KB-V1 cytotox 18.4µM, MCF10A rerep inconclusive
COc1ccccc1-n1c(=O)oc2ccc(Cl)cc2c1=O	KB-3-1 cytotox inconclusive, KB-V1 cytotox inconclusive, MCF10A rerep 6.5µM
CCc1nc2ccc(C(=O)Nc3cc(-c4ccccc4)ccc3OC)cn2c1N(C)C(=O)c1cccc(OC)c1	IL1B secr inh -76, KB-V1 cytotox inconclusive (no result: SW480 rereplic, MCF10A rerep)
c1ccc2nc(N3CCCC3)c(N3CCCCC3)nc2c1	MCF10A rerep 21µM
Cc1ccc2c(C(=O)N3CCN(c4ccccc4)CC3)cc(-c3cccnc3)nc2c1C	IL1B secr inh -63.6, MCF10A rerep inconclusive
O=C(N/N=C/c1sc(N2CCOCC2)nc1-c1ccccc1)c1ccccc1Cl	IL1B secr inh -57.4
O=C(Cc1cccs1)Nc1nnc(SCC(=O)N2CCCCC2)s1	none
COc1ccc(C)cc1S(=O)(=O)N1CCN(C(=O)c2ncoc2-c2ccc(F)cc2)CC1	none
COC(=O)c1oc2ccc(OC)cc2c1N	none
CCc1ccc(OCC(=O)O/N=C(\N)c2ccccn2)cc1	none
COc1ccc(C(=O)c2c(C(F)(F)F)oc3c2C(=O)c2ccccc2C3=O)cc1	KB-3-1 cytotox inconclusive, IL1B secr inh inconclusive, SW480 rereplic 5.2µM, KB-V1 cytotox inconclusive, MCF10A rerep 4.1µM
CC1CCC2C(=O)N(c3cccc(OS(=O)(=O)c4ccccc4)c3)C(=O)C2C1 (stereo not drawn)	KB-V1 cytotox inconclusive
CC12CCC(=O)CC1CCC1C2CCC2(C)C1CCC2(O)C(=O)CO (stereo not drawn)	none
Cc1nc2cc(C(=O)N3c4ccccc4CC3C)ccc2s1 (stereo not drawn)	KB-3-1 cytotox 21µM, SW480 rereplic inconclusive, KB-V1 cytotox inconclusive
O=[N+]([O-])c1ccc(-[n+]2ccc3ccccc3c2)c([N+](=O)[O-])c1	KB-3-1 cytotox 4.61µM, IL1B secr inh -104.8, SW480 rereplic inconclusive, KB-V1 cytotox 5.17µM, MCF10A rerep inconclusive
O=C(Nc1ccc(OC(F)(F)F)cc1)Nc1cccc([N+](=O)[O-])c1	KB-3-1 cytotox 12µM, IL1B secr inh -106, SW480 rereplic inconclusive, KB-V1 cytotox 16µM, MCF10A rerep 12µM
COc1ccc(CC/C(C)=N\NC(N)=O)cc1	none
CN(C)/C=C/c1onc(-c2ccccc2Cl)c1C#N	MCF10A rerep 18µM
CC1(C)Cc2c(ccc3ccccc23)/C(=C/C(=O)N2CCCCC2)N1	IL1B secr inh -62, SW480 rereplic inconclusive, MCF10A rerep inconclusive
COCCNc1nc(NCc2cccc(OC)c2)c2sc(-c3ccccc3)cc2n1	KB-3-1 cytotox inconclusive, IL1B secr inh -112.0 (no result: SW480 rereplic, MCF10A rerep)

Compound activity deposited in PubChem by National Center for Advancing Translational Sciences (NCATS).
